Screens (PubChem BioAssay)
A selection: hits, their analogues and other compounds. The true share with any hit is near 2.9%.
ADAM10 inh: human ADAM10 inhibitors, primary screen, biochemical, QFRET, HTS; 370,000 tested, 0.62% active; Disintegrin and metalloproteinase domain-containing protein 10 (Homo sapiens), O14672; recombinant ADAM10, EDANS/DABCYL FRET peptide cleavage, 3 h; inhibition, % at 7 µM; AID 720582, 2013;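 active means inhibition above a per-campaign cutoff equal to the mean of compounds falling between control-based bounds plus 3 SD, cut at about 20% in these data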;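 further: 0% = DMSO wells while the 100% control is not disclosed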
Target sequence (O14672 214-748 limits assumed): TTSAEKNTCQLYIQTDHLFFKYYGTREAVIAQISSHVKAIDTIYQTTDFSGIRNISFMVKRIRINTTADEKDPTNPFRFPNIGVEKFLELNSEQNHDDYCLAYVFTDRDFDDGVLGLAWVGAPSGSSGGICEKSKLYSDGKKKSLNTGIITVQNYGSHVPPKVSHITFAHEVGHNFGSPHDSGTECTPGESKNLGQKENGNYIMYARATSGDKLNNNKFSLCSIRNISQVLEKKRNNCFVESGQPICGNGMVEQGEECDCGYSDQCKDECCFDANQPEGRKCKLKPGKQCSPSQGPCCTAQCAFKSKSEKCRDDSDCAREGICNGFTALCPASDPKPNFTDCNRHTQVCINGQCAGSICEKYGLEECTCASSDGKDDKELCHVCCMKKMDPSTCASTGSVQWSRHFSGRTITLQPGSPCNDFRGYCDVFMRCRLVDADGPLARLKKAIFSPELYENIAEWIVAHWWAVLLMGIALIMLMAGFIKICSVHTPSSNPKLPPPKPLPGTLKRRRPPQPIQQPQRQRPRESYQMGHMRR
KLK7 zymogen act: proKLK7 zymogen activators, primary screen, biochemical, fluorescence intensity; Kallikrein-7 (Homo sapiens), P49862; purified proKLK7, EDANS-DABCYL substrate fluorescence; 100% is mature enzyme control, 0% vehicle; activation, % at 7 µM; 370,000 tested, 0.9% active; AID 652039, 2013;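 active means activation above the mean of all tested compounds plus 3 SD, computed per campaign excluding outliers beyond control limits, cut at about 13% in these data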
PLC-beta3 inh: human PLC-beta3 inhibitors, primary screen, biochemical, fluorescence | 370,000 tested, 0.18% active | AID 720704, 2013 | inhibition, % at 12.2 µM | Purified PLC-beta3, fluorogenic substrate | 1-phosphatidylinositol 4,5-bisphosphate phosphodiesterase beta-3 (Homo sapiens), Q01970; in the data active means inhibition above about 11%;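 further: 0% = median of compound wells on plate and 100% = full blocker control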
PLCg1 inh: PLC-gamma1 enzyme inhibitors, primary screen, biochemical, fluorescence, purified enzyme. 1-phosphatidylinositol 4,5-bisphosphate phosphodiesterase gamma-1 (Homo sapiens), P19174. fluorogenic substrate. inhibition, % at 12.2 µM. 370,000 tested, 0.84% active; in the data active means inhibition above about 9.5%
ADAM17 inh: ADAM17 inhibitors, primary screen, biochemical, QFRET; recombinant ADAM17, EDANS/DABCYL FRET peptide cleavage; inhibition, % at 6.95 µM; 370,000 tested, 0.83% active;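 active means inhibition above the mean of compounds lying between control limits plus 3 SD, set per campaign, cut at about 8.5% in these data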;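 further: 0% = DMSO-only wells as the low control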
proKLK7 act conf: proKLK7 zymogen activators, confirmation, biochemical, fluorescence intensity, triplicate; shares compounds with KLK7 zymogen act; purified proKLK7, EDANS-DABCYL substrate fluorescence; scaled: vehicle 0, mature enzyme 100; activation, % at 7 µM; 3,200 tested, 68% active; AID 686949, 2013;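 active means activation, as change over the incubation, above the mean of all tested compounds plus 3 SD, cut at about 13% in these data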
EDANS-DABCYL int: EDANS-DABCYL substrate optical interference, artefact control for kallikrein-7 zymogen activator project, biochemical, fluorescence intensity, high throughput; activation, % at 7 µM; no enzyme, 4 h; solvent 0%, active enzyme control 100%; shares compounds with KLK7 zymogen act; 3,200 tested, 80% active;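 active means activation above the all-compound mean plus 3 SD, ignoring values outside control-based bounds, cut at about 4.8% in these data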;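 further: value is the 4 h activation minus the activation read at time zero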
K7 EDANS ctr: optically interferes with EDANS-DABCYL fluorescence, kallikrein-7 activator counter-screen | EDANS-DABCYL peptide fluorescence interference, no enzyme | AID 720493 | shares compounds with KLK7 zymogen act | EC50, µM | 250 tested, 20% active;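 active means compounds that raise the fluorescence signal in this interference counterscreen, with EC50 at or below 10 µM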;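 further: intact quenched peptide substrate alone read at 355 nm excitation and 520 nm emission; signal is fluorescence gain from T0 to T4 after four hours at room temperature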
The depositor's hits bear a star; i = inactive; . = no result shown.

SMILES | ADAM10 inh | KLK7 zymogen act | PLC-beta3 inh | PLCg1 inh | ADAM17 inh | proKLK7 act conf | EDANS-DABCYL int | others
CCOC(=O)c1nn(-c2ccccc2)c(C#N)c1N | i | 25.4* | -402.5 | -330.5 | i | 17.7* | 24.6*
Cc1[nH]c2ccccc2c1/C=C(\C#N)S(=O)(=O)c1ccccc1 | 13.7 | 13.6* | -135.8 | -6.5 | 4.7 | -1.6 | -4.6
COc1ccc(C2c3c(-c4ccccc4O)n[nH]c3C(=O)N2Cc2ccco2)cc1OC (stereo not drawn) | 5.1 | -0.9 | -6.4 | -0.2 | 2.4 | . | .
Cc1nccc(-c2sc(-c3cccs3)nc2C)n1 | i | 41.1* | i | i | i | 20.3* | 20.9*
CC(C)(COC(=O)c1ccccc1)N1CC2CCC(C1)O2 | -18.8 | 0.9 | -2.0 | 6.0 | -1.9 | . | .
CC1(C)CC(=O)c2cc(OCC(=O)O)ccc2O1 | i | 13.8* | i | i | -338.6 | 41.7* | 48.1*
Cc1ccc(O)c(C(=O)c2cnc3c(c2)c(C)nn3-c2ccccc2)c1 | 4.7 | 0.4 | 2.7 | 1.2 | -0.4 | . | .
O=c1c2cc(N3CCOCC3)ccc2[nH]c(=S)n1CCCN1CCCC1 | -144.6 | 114.2* | i | i | -39.9 | 25.5* | 27.4*
CC(=O)N1CCOc2ccc(S(=O)(=O)NCc3ccc(Cl)cc3)cc21 | 2.0 | 0.3 | -6.4 | -1.0 | 2.1 | . | .
COc1ccc(-c2cnc3cccnn23)cn1 | i | 39.3* | i | i | -199.6 | 27.4* | 38.3*
CC(C)(C)OC(=O)NC1CC2CCCC(C1)N2Cc1ccccc1 (stereo not drawn) | 1.5 | 0.5 | -5.6 | 2.9 | -1.2 | . | .
COc1cccc(CN2CC(C(=O)NCCc3cn4cccnc4n3)CCC2=O)c1 (stereo not drawn) | i | 18.9* | -362.4 | -273.3 | -218.3 | 18.9* | 14.1* | K7 EDANS ctr=9.68*
COc1ccc2nc(C(F)(F)C(F)(F)F)c(C#N)c(N)c2c1 | -51.9 | 50.1* | -3.4 | -5.1 | -16.5 | -9.4 | -12.8
COC(=O)[C@]12CCCCC=C1N(Cc1ccc(OC)cc1)C(=O)[C@@H]2CC(=O)NCc1cccc(C(F)(F)F)c1 | 10.6 | 0.1 | -2.7 | 1.2 | 5.3 | . | .
CC(=O)N=c1c(C#N)cc2c(=O)n3ccccc3nc2n1CCCOC(C)C | i | 34.6* | i | -366.2 | i | -5.8 | -2.3
CC(=O)Oc1ccc(-c2cc3ccc(OC(C)=O)cc3oc2=O)cc1 | i | 225.4* | i | i | i | 450.6* | 412.1*
COC(=O)c1ccccc1NC1CC(=O)N(c2c(C)cccc2C)C1=O (stereo not drawn) | i | 88.0* | -207.4 | -147.0 | -264.9 | 48.2* | 48.5*
CC(CC(=O)c1ccccc1)=NCCCN=C(C)CC(=O)c1ccccc1 | -50.6 | 0.1 | -14.3 | -14.2 | -6.8 | . | .
Cc1ccc(-c2cc(C(=O)NN3CCOCC3)c3cc(Br)ccc3n2)o1 | -351.1 | 51.9* | i | i | -116.0 | -185.4 | -136.7
COc1ccccc1NS(=O)(=O)c1cc(NC(=O)c2cccs2)ccc1N1CCCCC1 | 7.1 | -6.8 | -14.0 | -9.5 | 3.9 | . | .
COc1ccc(-c2cc(C(F)(F)F)n3nc(C(=O)NCCN4CCOCC4)cc3n2)cc1 | -423.6 | -11.5 | i | i | -150.2 | . | .
CN(C(=O)[C@@H](C1CC1)[C@@H](O)c1ccc(Cl)cc1)c1ccccc1 | 0.9 | 0.9 | 2.6 | 3.3 | -1.5 | . | .
COc1ccc(C2=NCCc3cc(OC)c(OC)cc32)cc1OC | -22.8 | 16.6* | -242.2 | -236.5 | -8.6 | -0.7 | 11.3*
Cc1cc(C)c(NC(=O)COC(=O)c2cccc3c2C(=O)c2ccccc2C3=O)c(C)c1 | 3.9 | 0.1 | 2.5 | 4.0 | -1.3 | . | .
Cc1cc(Nc2ccccc2)nc(-c2ccccc2O)n1 | -17.2 | 2.0 | -306.2 | -247.5 | -6.5 | . | .
SMILES | ADAM10 inh | KLK7 zymogen act | PLC-beta3 inh | PLCg1 inh | ADAM17 inh | proKLK7 act conf | EDANS-DABCYL int | others
Cc1ccc(S(=O)(=O)CCC(=O)Nc2nnc(-c3cccs3)o2)cc1 | -14.8 | -0.1 | -9.4 | -3.9 | -8.5 | . | .
Cc1cccc(C)c1Nc1c(-c2ccc(N3CCOCC3)cc2)nc2cnccn12 | -37.4 | -3.0 | i | -395.8 | -17.1 | . | .
CCc1nc2ccc(C(=O)Nc3ccc(OC)c(OC)c3)cn2c1N(CC)CCOC | 5.5 | -0.5 | -6.7 | 0.2 | -1.7 | . | .
COc1ccc2cc3cc(C(=O)NCc4cccnc4)oc3nc2c1 | i | 45.5* | i | i | i | 53.6* | 53.4*
CC1CCN(C(=O)CN2c3cccc4cccc(c34)S2(=O)=O)CC1 | -359.2 | 17.5* | -418.1 | -271.9 | -101.0 | 9.3 | 7.1*
CSC1=C(C#N)C(c2ccc(Cl)cc2)C2=C(CC(C)(C)CC2=O)N1 (stereo not drawn) | -30.9 | 1.5 | -57.7 | -42.8 | -7.0 | . | .
CCOC(=O)C1CCCN(C(=O)C2CCC(CNS(=O)(=O)c3ccc(NC(C)=O)cc3)CC2)C1 (stereo not drawn) | 7.0 | 1.0 | 3.6 | 3.4 | 3.3 | . | .
O=c1c(-c2ccc(Br)cc2)coc2c(CN3CCOCC3)c(O)ccc12 | -238.3 | 14.4* | -264.1 | -220.2 | -77.7 | 13.3* | 5.8* | K7 EDANS ctr=>69.5
CN(C)CCCNc1oc(-c2cccc(Cl)c2)nc1C#N | i | 51.3* | i | i | -252.7 | 17.3* | 26.0*
CCN(CC)c1ccc(C=Nn2c(-c3ccc(F)cc3)n[nH]c2=S)c(O)c1 | -5.5 | 6.8 | -52.3 | -30.9 | 2.1 | . | .
N#Cc1cc(F)cc(OC[C@@H](O)CN2CCC(C(O)(c3ccccc3)c3ccccc3)CC2)c1 | 2.7 | -0.5 | -11.3 | 1.7 | -0.9 | . | .
COC(=O)c1c(N)n(-c2ccc(NC(C)=O)cc2)c2nc3ccccc3nc12 | i | 24.2* | i | i | i | 75.5* | 72.7*
CC1(C)CC(=O)c2cc(OCC(=O)NCCN3CCOCC3)ccc2O1 | i | 16.3* | i | i | -212.2 | 25.3* | 25.5*
CC(C)(C)C(=O)O[C@@H]1CCC[C@@]2(C(=O)N(Cc3ccccc3)c3ccccc32)[C@H]1NC(=O)CCc1ccccc1 | 12.8 | 0.5 | 5.9 | 0.9 | 7.0 | . | .
O=C(C1CCCO1)N1CCN(C2=Nc3ccccc3Sc3ccccc32)CC1 (stereo not drawn) | 0.5 | -0.5 | 5.7 | 6.5 | -0.7 | . | .
O=C(Nc1ccc(C2=CN(Cc3ccccc3)CCC2=O)cc1)OCc1ccccc1 | 2.6 | 19.9* | 1.0 | 1.0 | -4.5 | -0.3 | 0.8
